# Results reported in PubChem BioAssay AID504332 (National Center for Advancing Translational Sciences (NCATS), 2011).
# Several values for one entry are separate records, joined by “and”; a condition that tells them apart may be missing. Equal values may be shown once. In all, about 350,000 compounds went through this assay and about 31,000 (8.9%) were called active. Entries that show only a call come without a potency. Another 15% or so got no clear call; they are omitted. This is one part of a sample in which actives are shown more often than they occur. The call rests on the fitted dose curve; in most records, active means well fitted inhibition curve with a large enough effect; inconclusive means small, poorly fitted or top-dose-only effect; inactive means no such curve, though single readings can be large or run the other way. The source holds several records for some structures; these can differ, active in one and inactive in another.
# Biological target: Histone-lysine N-methyltransferase EHMT2 (Homo sapiens) (UniProt Q96KQ7)
# Assay: qHTS Assay for Inhibitors of Histone Lysine Methyltransferase G9a; further: nearly all actives have a fitted effect of over 75% in size
# Conditions: G9a H3K9 monomethylation, AlphaScreen, 2 h; series mostly up to 59 µM
# Summary of the method: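 G9a (20 nM) was preincubated 15 min with compound, then reacted 2 h at room temperature with 500 nM biotin-H3K9 peptide and 20 µM SAM. Monomethyl-H3K9 detected by AlphaScreen using anti-H3K9me1 antibody.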
# Potency means the concentration at half of the fitted maximal effect.
# Histone-lysine N-methyltransferase EHMT2 (Homo sapiens), sequence (Q96KQ7 913-1193 limits assumed): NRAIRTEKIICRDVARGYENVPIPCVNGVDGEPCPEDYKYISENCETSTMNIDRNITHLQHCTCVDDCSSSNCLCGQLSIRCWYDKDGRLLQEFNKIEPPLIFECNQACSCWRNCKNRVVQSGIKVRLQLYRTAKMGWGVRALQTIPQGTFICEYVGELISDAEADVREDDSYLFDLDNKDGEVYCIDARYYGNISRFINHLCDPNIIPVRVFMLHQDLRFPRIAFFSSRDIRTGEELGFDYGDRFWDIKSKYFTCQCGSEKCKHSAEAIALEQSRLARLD
SMILES,Potency,"activity, negative = inhibition"
Cc1ccc(OCC(=O)OCc2cc(=O)n3nc(C4CC4)sc3n2)cc1,inactive,–
Cc1cccc(C)c1NC(=O)CNC(=O)c1ccc2c(c1)OCCO2,inactive,–
Cc1ccc(-c2c3c(=O)n(C)c(=O)n(C)c3cn2-c2ccccc2O)cc1,31.6 µM (active),–
CC(C)c1ccc(NC(=O)c2ccc3c(O)c(S(=O)(=O)c4ccccc4)c(=O)[nH]c3c2)cc1,inactive,–
CN(CC(=O)Nc1ccc(F)cc1)C(=O)c1ccc(-c2ccc(Cl)cc2)o1,79.4 µM (active),–
CN(C)CCOC1c2ccccc2-c2ccccc21,22.4 µM (active),–
COC(=O)Cc1ccc(OCC(=O)NC2CCCC2)cc1,inactive,–
CCCCOc1ccc(C(=O)N2CC(=O)Nc3ccc(Br)cc3C2c2ccc(F)cc2)cc1 (configuration not stated),inactive,–
COCCOC(=O)C1=C(C)NC(=O)NC1c1ccc(Cl)cc1 (configuration not stated),inactive,–
CC(C)=C1C2CCC1C1C(=O)N(NC(=O)c3ccco3)C(=O)C21 (configuration not stated),inactive,–
COc1cccc(NC(=O)CN(C)C(=O)c2ccccc2CCc2ccccc2)c1,–,3.17% [at 12.7 µM] (inactive)
CCOC(=O)c1c(NC(=S)Nc2ccccc2)sc2c1CCN(C)C2,44.7 µM (active),–
CSc1ccccc1NC(=O)COC(=O)CCCOc1ccc(C)cc1,inactive,–
Cc1ccc(NC(=O)c2cccc(N(C)C)c2)cc1NC(=O)c1ccc(O)cc1,inactive and 14.1 µM (active),–
COc1cc(C(=O)N/C(=C\c2cn(C)c3ccccc23)C(=O)N2CCOCC2)cc(OC)c1OC,–,-9.22% [at 102 µM] (inactive)
COc1cc2c(cc1O)[C@H](Cc1ccc(Oc3cc(C[C@@H]4NCCc5cc(OC)c(O)cc54)ccc3O)cc1)NCC2,12.6 µM (active),–
CCOC(=O)C(C)n1cnc2c(nnn2-c2cccc(OC)c2)c1=O (configuration not stated),inactive,–
O=C(CN1CCN(c2ccccc2)CC1)Nc1ccc(F)cc1,inactive,–
O=C(NCCNc1ccccc1[N+](=O)[O-])c1ccccc1F,inactive,–
O=C(CSc1n[nH]c(-c2cccnc2)n1)Nc1ccc(Cl)cc1,inactive,–
COc1ccc(/C=C/C(=O)c2ccc(OC)cc2O)cc1,inactive,–

SMILES,Potency,"activity, negative = inhibition"
CCc1ccc2c(c1)C(c1ccc([N+](=O)[O-])cc1)=NNC(c1ccccc1)=N2,inactive,–
CC(=O)c1c(N)n(C)c(=O)n(C)c1=O,inactive,–
O=C(CCc1nc2sc3c(c2c(=O)[nH]1)CCCC3)NCC(=O)Nc1ccccc1Br,–,-4.82% [at 12.7 µM] (inactive)
CSCCC(NS(=O)(=O)c1ccccc1F)C(=O)N1CC=C(c2ccccc2)CC1 (configuration not stated),inactive,–
COc1cc(C#Cc2ccc3cc(CCCO)oc(=O)c3c2)cc(OC)c1,–,-2.15% [at 0.501 µM] (inactive)
Cc1cccn2c(=O)c3cc(C(=O)NC(C)c4ccccc4)c(=N)n(CCCO)c3nc12 (configuration not stated),inactive,–
O=C1CCC([N+](=O)[O-])C(c2ccccc2Br)N1 (configuration not stated),inactive,–
COC(=O)c1ccccc1NC(=O)c1cncc(Br)c1,inactive,–
COc1ccc(CCNC(=O)CCCCCNC(=O)N2CCn3c2nc2ccccc23)cc1OC,inactive,–
Cc1cc(Cl)c2oc(C(=O)NC(C)c3ccncn3)c(C)c2c1 (configuration not stated),inactive,–
Cc1ccc(S(=O)(=O)CC(=O)Nc2nnc(C)s2)cc1,inactive,–
Cn1c(S(=O)(=O)O)nc2ccccc21,inactive,–
CC(C)(C)c1ccc(C(=O)NCC(c2ccc(Cl)cc2)N2CCOCC2)cc1 (configuration not stated),inactive,–
Cc1cc(Nc2cccc(C(F)(F)F)c2)nc2ccc(NC(=O)c3ccc(=O)[nH]c3)cc12,inactive,–
CC(=O)Nc1ccc(NC(=O)CCN2C(=O)C3CC=CCC3C2=O)cc1 (configuration not stated),–,-17% [at 12.7 µM] (inactive)
O=C(NNC(=S)Nc1ccccc1)c1cccc(S(=O)(=O)N2CCOCC2)c1,31.6 µM (active),–
O=C(CN1C(=O)c2cccnc2Oc2ccc(Cl)cc21)NCCc1ccccc1,inactive,–
Cc1nc2ccc(C(=O)O)cc2[nH]1,70.8 µM (active),–
CCCNc1ncnc2c1c(-c1ccccc1)cn2-c1ccc(OCC)cc1,inactive,–
COc1ccccc1NC(=O)c1cc(N2C(=O)C3C4CCC(C4)C3C2=O)ccc1Cl (configuration not stated),inactive,–
COc1ccc(C)cc1NC(=O)C(=O)NCCc1sc(-c2cccc(C)c2)nc1C,inactive,–

SMILES,Potency,"activity, negative = inhibition"
Cn1c(-c2ccco2)nc2cc3ccccc3cc21,–,8.95% [at 0.0925 µM] (inactive)
Cc1cc(C)cc(NS(=O)(=O)c2ccc(-c3cc(C)no3)s2)c1,inactive,–
CC1CCCN(c2nc3c(S(=O)(=O)c4ccc(C(C)C)cc4)nnn3c3ccsc23)C1 (configuration not stated),inactive,–
O=C(Nc1ccccc1)Nc1nc2ccccc2s1,inactive,–
N#Cc1c(Cl)nc(-c2cccnc2)nc1-c1ccccc1,–,-10.7% [at 2.33 µM] (inactive)
Cc1cccc(N2CCN(Cc3c(C)n(C)n(-c4ccccc4)c3=O)CC2)c1C,–,11.6% [at 12.7 µM] (inactive)
CC1CCN(S(=O)(=O)c2ccc3c(c2)N(CC(=O)NCc2ccccc2Cl)C(=O)CO3)CC1,inactive,–
CN(C)C(=O)COC(=O)c1cccc(S(=O)(=O)N2CC3(C)CC2CC(C)(C)C3)c1 (configuration not stated),inactive,–
O=C(CCC1CCCCC1)Nc1cc(C(F)(F)F)ccc1N1CCOCC1,–,42.8% [at 102 µM] (inactive)
CCc1cc2c(cc3c(=O)n(CC(=O)NCc4cccc(Cl)c4)nc(CC)n32)s1,inactive,–
O=C(CSc1nncs1)NC1CCCc2ccccc21 (configuration not stated),–,3.13% [at 102 µM] (inactive)
O=S(=O)(O)c1nc2ccccc2n1Cc1ccc(Cl)cc1,50.1 µM (active),–
O=C(O[C@@H]1[C@H](Cc2ccccc2)NS(=O)(=O)[C@H]2C[C@@H]3C=C[C@]12O3)c1ccccc1Br,–,6.72% [at 0.501 µM] (inactive)
O=C(COC(=O)c1ccccc1Br)Nc1nnc(-c2ccccc2)o1,inactive,–
CC(CN1CCOCC1)c1ccccc1 (configuration not stated),inactive,–
CC1CN(C2CCN(C(=O)COc3ccccc3)CC2)CC(C)O1 (configuration not stated),8.91 µM (active),–
Cc1ccc(CNS(=O)(=O)c2ccc(-c3cc(C(F)(F)F)on3)s2)cc1,inactive,–
CCCCCC(=O)Nc1ccc(S(=O)(=O)Nc2ccc(Cl)nn2)cc1,inactive,–
COc1ccc(NCCc2ccccn2)cc1,39.8 µM (active),–
Cc1cccn2c(=O)c3cc(C(=O)NC4CCCCC4)sc3nc12,inactive,–
